In PubChem BioAssay (NCATS) one finds Potency data, which are given here for 40 molecules.

Inconclusive results are not listed. Entries that show only a call come without a potency. The source made the active and inactive calls. Calls come from the whole dose curve; as a rule, active = well fitted inhibition curve with a large enough effect; inconclusive = small, poorly fitted or top-dose-only effect; inactive = flat fitted curve, though single readings scatter.
Potency is the fitted concentration of half-maximal effect.

For the experiment, the system named is CP203. In words: qHTS profiling for inhibitors of Plasmodium falciparum proliferation (AID 504749). Note: nearly all actives have a fitted effect of over 60% in size. The conditions noted are these: P. falciparum in erythrocytes, SYBR Green DNA, 72 h; series mostly up to 28.7 µM. The source says: NIH National Institute of Allergy and Infectious Diseases [NIAID] NIH Chemical Genomics Center [NCGC] MLPCN Grant: None Assay Provider: Xinzhuan Su, NIAID NCGC Assay Overview: Plasmodium falciparum is a virulent malarial parasite that kills 1-2 million people worldwide each year. Transmitted by mosquitoes, the sporozoite form of the parasite enters the blood stream to infect hepatocytes, where they become merozoites that infect red blood cells (erythrocytes). Within erythrocytes, merozoites begin a […] cycle of growth and division, after which the parasite is released to infect new red blood cells. Gametocytes, which form within erythrocytes as well, circulate in the bloodstream and are ingested by the mosquito, thereby completing the life cycle. To profile malarial isolates for differential chemical responses and to identify inhibitors of malarial growth, an assay that measures P. falciparum growth and replication within erythrocytes was employed. This assay uses a DNA binding fluorescent dye (SYBR Green) to detect parasite DNA following cell lysis. Because mature erythrocytes lack DNA, only Plasmodium-derived DNA is detected.
NCGC Assay Protocol Summary: The SYBR Green viability assay was adapted from a method described previously (Plouffe et al., 2008). For screening 3 ul culture medium was dispensed into 1536 well black clear bottom plates (Aurora Biotechnologies) using a Multidrop Combi (Thermo Fisher Scientific Inc.), 23 nL compounds in DMSO were added by a pin tool (Kalypsys), and 5 ul of erythrocytes infected with P. falciparum (0.3% parasitemia, 2.5% hematocrit final concentration) were added. The plates were incubated at 37 C in a humidified incubator in 5% CO2 for 72 h, and 2 ul lysis buffer (20 mM Tris HCl, 10 mM EDTA, 0.16% saponin, 1.6% triton X, 10X SYBR Green I supplied as 10,000X […] by Invitrogen) was added to each well. The plates were mixed for 25 sec with gentle shaking and incubated overnight at room temperature in the dark. The following morning, fluorescence intensity at 485(14) nm excitation and 535(25) nm emission wavelengths was measured on an EnVision (Perkin Elmer) plate reader. Plate reads were normalized relative to the control inhibitor (0.29 uM artemisinin) and vehicle (DMSO) wells present on each plate and then corrected by an algorithm using vehicle-only control plates at the beginning and end of the compound plate stack.
In general terms: qHTS replaces the single test concentration by a dilution series.
Regarding `CN(CCOc1ccc(CC2SC(=O)NC2=O)cc1)c1ccccn1` (stereo not given), the Potency entry was “inactive”. Next, `CC(C)Cn1cnc2c(N)nc3ccccc3c21`: “inactive”. Next, `CCOC(=O)c1ccc(C#Cc2ccc3c(c2)C(C)(C)CCS3)nc1`: “inactive”. With `CN1CCN(c2c(F)cc3c(=O)c(C(=O)O)cn(CCF)c3c2F)CC1`, the Potency result was “inactive”. Next, `O=c1oc2c(O)c(O)cc3c(=O)oc4c(O)c(O)cc1c4c23`: “inactive”; `COc1nc(N)nc2c1ncn2[C@@H]1O[C@H](CO)[C@@H](O)[C@@H]1O`: “inactive”. Consider `N[C@@H](C(=O)N[C@@H]1C(=O)N2C(C(=O)O)=C(Cl)CS[C@H]12)c1ccccc1`, for which the Potency result is “inactive”. Next, `COc1ncnc(NS(=O)(=O)c2ccc(N)cc2)c1OC`: “inactive”; `COc1c(N2CCNC(C)C2)c(F)cc2c(=O)c(C(=O)O)cn(C3CC3)c12` (stereo not given): “inactive”; `CCC(C)(C)c1ccc(CC(C)CN2C[C@@H](C)O[C@@H](C)C2)cc1` (stereo not given in full): “inactive”.

Take `COc1ccc(-c2ccc3cc(C(=O)O)ccc3c2)cc1C12CC3CC(CC(C3)C1)C2`: the Potency entry is “inactive”. Next, `COc1cc(NS(=O)(=O)c2ccc(N)cc2)nc(OC)n1`: “inactive”; `CCn1cc(C(=O)O)c(=O)c2cc(F)c(N3CCNCC3)cc21`: “inactive”. Next, `NC(N)=NC(N)=NCCc1ccccc1`: “inactive”. Next, `COc1ccc2cc3[n+](cc2c1OC)CCc1cc2c(cc1-3)OCO2`: 1070 nM (active); `O=S(=O)(O)CCS`: “inactive”. For the molecule `Nc1nc(N)nc(-c2cc(Cl)ccc2Cl)n1`, the Potency entry is “inactive”. Turning to `COC(=O)Nc1nc2ccc(Sc3ccccc3)cc2[nH]1`, the Potency entry was “inactive”.

On to `N[C@@H](Cc1ccc(O)c(O)c1)C(=O)O`, for which the Potency result was “inactive”.

On to `CCc1cc(C(N)=S)ccn1`, for which the Potency entry was “inactive”.

As to `OC(Cn1cncn1)(Cn1cncn1)c1ccc(F)cc1F`, the Potency entry is “inactive”. Next, `NC(=O)N1c2ccccc2CC(=O)c2ccccc21`: “inactive”; `O=c1cc(O)c(Cl)c[nH]1`: “inactive”. Next, `CNC1CCCN(c2c(F)cc3c(=O)c(C(=O)O)cn(C4CC4)c3c2OC)C1` (stereo not given): “inactive”; `CCn1cc(C(=O)O)c(=O)c2cc(F)c(N3CCNCC3)nc21`: “inactive”; `CC(=O)Oc1ccccc1C(=O)Nc1ncc([N+](=O)[O-])s1`: “inactive”. Next, `CC(C)NCC(O)c1ccc(NS(C)(=O)=O)cc1` (stereo not given): “inactive”; `Nc1nc(N)c2nc(CNc3ccc(C(=O)NC(CCC(=O)O)C(=O)O)cc3)cnc2n1` (stereo not given): “inactive”. In the case of `CC(C)(Sc1cc(C(C)(C)C)c(O)c(C(C)(C)C)c1)Sc1cc(C(C)(C)C)c(O)c(C(C)(C)C)c1`, the Potency entry was “inactive”. Next, `CCCCOc1ccc(CC(=O)NO)cc1`: 3610 nM (active); `CN(C)CCc1c[nH]c2ccc(CS(=O)(=O)N3CCCC3)cc12`: “inactive”.

Turning to `C[C@]12C=CC(=O)C=C1CC[C@@H]1[C@@H]2C(=O)C[C@@]2(C)[C@H]1CC[C@]2(O)C(=O)CO`, the Potency result is “inactive”. Regarding `CN(Cc1cc(Br)cc(Br)c1N)C1CCCCC1`, the Potency entry is “inactive”.

With `CC(C)(C#N)c1cc(Cn2cncn2)cc(C(C)(C)C#N)c1`, the Potency entry was “inactive”. Consider `CC1=CC(=O)c2ccccc2C1=O`, for which the Potency result was “inactive”. Next, `N=C(N)c1ccc(OCCCCCOc2ccc(C(=N)N)cc2)cc1`: 953 nM (active); `CC[C@H](NC(C)C)[C@H](O)c1ccc(O)c2[nH]c(=O)ccc12`: “inactive”. Next, `Cc1cccc(N(C)C(=S)Oc2ccc3ccccc3c2)c1`: “inactive”; `O=C(O)c1cc(=O)[nH]c(=O)[nH]1`: “inactive”; `CCOC(=O)[C@H](CCc1ccccc1)N[C@H]1CS[C@H](c2cccs2)CN(CC(=O)O)C1=O`: “inactive”.
